This note sets out measurements from PubChem BioAssay AID1259423 (Fisher Drug Discovery Resource Center, 2018).

The experiment has as its system Aedes aegypti neuropeptide Y-like receptor 7 (NPYLR7). Kind of experiment: agonists of mosquito NPYLR7 receptor, primary screen, cell-based, Aedes aegypti, calcium fluorescence, mosquito biting behavior (AID 1259423).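 Also: 0% = vehicle and 100% = reference agonist at the receptor.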 The conditions noted are these: HEK293T NPYLR7/Galpha15, GCaMP6s calcium fluorescence, at 10 µM, stronger effect = higher value.
[1] abbreviates: measured here: Max-Min RFU normalised activation.

Screen size: about 270,000 compounds; about 410 (0.15%) were called active. Rule as the data show it: active = activation above about 40%; inactive = the rest, inconclusive results apart. What follows is part of a selection rich in actives, with near analogues and random picks from the rest.

Turning to `CCc1cccc2sc(N(Cc3ccccn3)C(=O)c3cccc(S(=O)(=O)CC)c3)nc12`, the activation was 1.88% (inactive). Moreover, the activation under setting [1] was -3.52%.

`COc1cc(OC)c(OC)cc1/C=C1/SC(=S)NC1=O`: the activation is -3.39% (inactive). The activation under setting [1] turned out to be -7.58%.

With `CSc1[s+]sc2c1-c1ccc(C)cc1NC2(C)C`, the activation is -1.46% (inactive). Under setting [1], the activation stood at 5.63%.

As to `COc1ccc(C=C2SC(=S)NC2=O)cc1OC`, the activation is 1.47% (inactive). In addition, under setting [1], the activation was 3.32%.

Take `COc1cc(C=C2SC(=S)NC2=O)cc(Br)c1O`: the activation is 668% (active). In addition, the activation under setting [1] worked out at 942%.

Turning to `COc1ccccc1-c1cc(C(=O)N2CCCC2)n2nc(C(C)(C)C)cc2n1`, the activation was 3.24% (inactive). Moreover, the activation under setting [1] came out at 10.6%.

As to `O=C(NCCCNC(=O)[C@H]1CCCN1C(=O)COc1ccc(Cl)cc1)c1ccc(F)cc1`, the activation was -0.263% (inactive). In addition, under setting [1], the activation is 6.73%.

Consider `Nc1ccc2c3c(cccc13)C(=O)NC2=O`, for which the activation is 147% (active). Under setting [1], the activation came out at 136%.

Take `CN(C)CC1(O)CCCN(C(=O)c2ccc(N3CCCC3=O)cc2)C1` (configuration not stated): the activation was -3.42% (inactive). Moreover, the activation under setting [1] is -7.14%.

On to `O=C(Cc1cnn(-c2ccccc2)n1)N1CCCCCCC1`, for which the activation was 10.9% (inactive). Also, the activation under setting [1] stood at 7.94%.

As for `Cc1nc(N)sc1C(=O)N/N=C1\CCn2cccc21`, the activation is 4.89% (inactive). Moreover, under setting [1], the activation was found to be 3.57%.

As to `CCOc1nc(-c2ccc(C(F)(F)F)cc2)n(-c2ccc(NCC(O)COCc3ccccc3)cc2)n1` (configuration not stated), the activation was -2.33% (inactive). The activation under setting [1] was determined as 4.92%.

On to `Cc1ccc(NC(=O)Cn2cnc3sc4c(c3c2=O)CCC4)c(F)c1`, for which the activation was -14.9% (inactive). Further, under setting [1], the activation was -15.4%.

As to `CC(c1cccs1)N(C)C(=O)c1n[nH]c(C2CC2)c1Br` (configuration not stated), the activation is -2.08% (inactive). Besides, the activation under setting [1] turned out to be 0.622%.

As for `Cn1nc(C(=O)N2CCCC(COc3ccccc3F)C2)ccc1=O` (configuration not stated), the activation is 11.1% (inactive). Under setting [1], the activation was 4.67%.

In the case of `N#CC1C(=N)SC(=N)C(C#N)C1c1ccco1` (configuration not stated), the activation was -5.34% (inactive). Further, the activation under setting [1] turned out to be -2.82%.
